The values below come from PubChem BioAssay AID588382 (National Center for Advancing Translational Sciences (NCATS), 2011).

In all, about 1,300 compounds went through this assay and about 150 (12%) were called active. Roughly 30% stayed inconclusive and do not appear here. Calls come from the whole dose curve; as a rule, active = well fitted cell-killing curve with a large enough effect; inconclusive = small, poorly fitted or top-dose-only effect, or effect the other way; inactive = flat fitted curve, though single readings scatter. The sample as a whole holds a higher share of actives than the screen did.
% is set by controls: 0 for no effect and ±100 for the full control effect; potency is the fitted concentration of half-maximal effect.

This assay is described as follows: qHTS of small molecules that selectively kill Giardia lamblia: Hit Validation in HepG2 cytotox.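 For activity change, negative = cytotoxicity: viability measured as cellular ATP by ATPLite luminescence.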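 Note: compound exposure lasted overnight at 37 deg C; nearly all actives have a fitted effect of over 55% in size.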 To be noted: cell viability; Potency: HepG2 cytotoxicity; series mostly up to 38.3 µM; activity change, negative = cytotoxicity: at the top concentration. Summed up:
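HepG2 cells seeded and incubated overnight at 37 deg C, then 23 nL compound added by pintool and incubated overnight at 37 deg C. Viability read as ATP luminescence with ATPLite after 15 min at room temperature.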
Regarding `COc1ccc(C(C)=O)cc1COc1cccnc1[N+](=O)[O-]`, the “activity change, negative = cytotoxicity” value was 4.35% (inactive).

Consider `COc1ccc2oc(=Nc3ccccc3)c(-c3nc4ccccc4[nH]3)cc2c1`, for which the Potency was 7.36 µM (active).

As to `COc1cc2nc(N3CCCCC3)nc(NC3CCN(Cc4ccccc4)CC3)c2cc1OC`, the Potency was 2.93 µM (active).

Consider `CCCn1c(NC(=O)c2ccc([N+](=O)[O-])o2)nc2ccccc21`, for which the “activity change, negative = cytotoxicity” value was -29.1% (inactive).

Turning to `O=C(Nc1ncc([N+](=O)[O-])s1)c1ccco1`, the “activity change, negative = cytotoxicity” value is -8.55% (inactive).

As to `O=C(Nc1cccc(NC(=O)c2ccccc2Cl)c1)c1ccc([N+](=O)[O-])o1`, the Potency is 2.61 µM (active).

For `CC(=O)c1c(COC(=O)c2ccc(F)cc2)nc2ccccc2[n+]1[O-]`, the “activity change, negative = cytotoxicity” value is 26.6% (inactive).

Regarding `Cc1ccc([C@H]2C(C(=O)O)=CC[C@@H](c3ccc(C)cc3)N2S(=O)(=O)c2ccc(C)cc2)cc1`, the “activity change, negative = cytotoxicity” value is 5.19% (inactive).

Consider `Cc1cccc(N2CCN(C(=S)Nc3ccc4nc(N5CCN(C)CC5)cc(C)c4c3)CC2)c1C`, for which the Potency is 4.65 µM (active).

Consider `Cc1cccc(-n2ncc3c(N4CCCC4)ncnc32)c1`, for which the Potency is 2.07 µM (active).

Regarding `Cc1cc([N+](=O)[O-])nn1Cc1ccc(F)cc1`, the “activity change, negative = cytotoxicity” value was -0.393% (inactive).

Take `CCN(CC)CCCC(C)Nc1cc(/C=C/c2ccccc2Cl)nc2cc(Cl)ccc12` (stereo unspecified): the Potency is 2.07 µM (active).

On to `Cc1cc(C)nc(N/N=C/c2ccc(Cl)cc2)n1`, for which the “activity change, negative = cytotoxicity” value is 5.19% (inactive).

`O=C(CSc1nnc(NC(=O)c2c(F)cccc2F)s1)Nc1ccc(F)cc1`: the “activity change, negative = cytotoxicity” value was 5.56% (inactive).

As for `CN(C(=O)c1ccc(N2CCCCC2)c([N+](=O)[O-])c1)C1CCS(=O)(=O)C1` (stereo unspecified), the “activity change, negative = cytotoxicity” value was 11.3% (inactive).

Regarding `COc1ccc(C(=O)c2c3ccc(C(F)(F)F)cc3[n+]([O-])n2CCCN)cc1`, the “activity change, negative = cytotoxicity” value is 17.3% (inactive).

`Cc1ccc(S(=O)(=O)N2[C@@H](c3cccc(Cl)c3)C(C(=O)O)=CC[C@H]2c2cccc(Cl)c2)cc1`: the “activity change, negative = cytotoxicity” value was 6.73% (inactive).

`Cc1nc2ccccn2c1C(=O)N/N=C/c1ccc([N+](=O)[O-])o1`: the Potency was 14.7 µM (active).

Take `Cn1nc(N)c2c(-c3ccc(Cl)cc3)c(C#N)c(N)nc21`: the “activity change, negative = cytotoxicity” value is 18.2% (inactive).

For `Cc1ccc(S(=O)(=O)N2[C@@H](c3ccc(Cl)cc3)C(C(=O)O)=CC[C@H]2c2cccc(Cl)c2)cc1`, the “activity change, negative = cytotoxicity” value was 4.59% (inactive).

As for `C(=C\c1nc2ccccc2s1)/c1ccc2c(c1)OCO2`, the Potency is 2.07 µM (active).

Take `COC(=O)c1cc(NC(=O)c2cc(C(C)(C)C)nn2Cc2ccc(F)cc2)ccc1N1CCOCC1`: the “activity change, negative = cytotoxicity” value is 0.619% (inactive).

On to `CN(C)CCCn1cnc2c(c1=N)C(c1ccccc1)c1ccc3ccccc3c1O2` (stereo unspecified), for which the Potency was 2.07 µM (active).

For the compound `CC(C)(C)c1ccc2c(c1)OC(C(=O)N/N=C/c1ccc([N+](=O)[O-])o1)CO2` (stereo unspecified), the “activity change, negative = cytotoxicity” value was -12.1% (inactive).

On to `Cc1nc(C)c(C(=O)Nc2ncc([N+](=O)[O-])s2)o1`, for which the “activity change, negative = cytotoxicity” value is 11.4% (inactive).

As for `O=[N+]([O-])c1ccc(/C=N/Nc2ncccc2[N+](=O)[O-])s1`, the “activity change, negative = cytotoxicity” value is 4.72% (inactive).

On to `Cc1[nH]n(S(=O)(=O)c2ccccc2)c(=O)c1N=Nc1cccc(Cl)c1`, for which the “activity change, negative = cytotoxicity” value is 1.32% (inactive).

`Cc1ccc2nc(NC(=O)C3CCCN(S(=O)(=O)c4cnc[nH]4)C3)sc2c1` (stereo unspecified): the “activity change, negative = cytotoxicity” value was 13% (inactive).

On to `Clc1ccc2c(N/N=C/c3ccccc3Br)ccnc2c1`, for which the Potency was 14.7 µM (active).

As for `O=[N+]([O-])c1ccc(NCc2ccccc2N2CCC(CO)CC2)nc1`, the “activity change, negative = cytotoxicity” value is 0.405% (inactive).

With `O=[N+]([O-])c1ncccc1Oc1nc(-c2cccnc2)nc2ccccc12`, the “activity change, negative = cytotoxicity” value was 13.1% (inactive).

`O=[N+]([O-])C(/C=C(/Cl)[N+](=O)[O-])=C(N1CCCCC1)N1CCCCC1`: the “activity change, negative = cytotoxicity” value was 4.13% (inactive).

For `COc1cc2c(c3oc(-c4ccccc4)cc(=O)c13)C=CC(C)(C)O2`, the “activity change, negative = cytotoxicity” value was 15% (inactive).

On to `O=C(Cc1c(F)cccc1Cl)Nc1ncc([N+](=O)[O-])s1`, for which the “activity change, negative = cytotoxicity” value is -17.9% (inactive).

With `O=C1C(c2ccncc2)=C(O)c2ccccc21`, the Potency was 5.85 µM (active).

In the case of `Nc1ncnc2c1ncn2C1O[C@H](CO)[C@@H](O)[C@@H]1O` (stereo partly specified), the “activity change, negative = cytotoxicity” value is 12.7% (inactive).

Regarding `O=C(Nc1ccc(Cc2ccncc2)cc1)c1ccc([N+](=O)[O-])o1`, the Potency was 6.56 µM (active).

Consider `O=C(CSc1ccsc1[N+](=O)[O-])NCCc1ccc(Cl)cc1`, for which the “activity change, negative = cytotoxicity” value was 19.5% (inactive).

For the compound `CCc1ccc(-c2nc3c(=O)n(C)c(=O)nc-3n(CC)n2)cc1`, the Potency is 1.85 µM (active).

As to `Cc1cnc(N=Nc2ccccc2)[nH]1`, the “activity change, negative = cytotoxicity” value is 9.01% (inactive).

Take `Cc1oc2cc(O)ccc2c(=O)c1Oc1ccccc1Br`: the “activity change, negative = cytotoxicity” value was 18.1% (inactive).

On to `COc1cccc(CN=c2c([N+](=O)[O-])nn(-c3ccccc3C)n2O)c1`, for which the “activity change, negative = cytotoxicity” value is 8.23% (inactive).

For the compound `Cc1ccc([C@H]2C(C(=O)O)=CC[C@@H](c3cccc(Cl)c3)N2S(=O)(=O)c2ccc(C)cc2)cc1`, the “activity change, negative = cytotoxicity” value is 20.3% (inactive).

In the case of `O=[N+]([O-])c1nn(-c2ccc3c(c2)OCCO3)n(O)c1=NC1CCCCC1`, the “activity change, negative = cytotoxicity” value was -2.04% (inactive).

With `Cc1cccnc1NC(=O)c1ccc([N+](=O)[O-])o1`, the “activity change, negative = cytotoxicity” value was 5.86% (inactive).

On to `O=C(c1ccc([N+](=O)[O-])o1)N1CCN(c2nc3ccc(F)cc3s2)CC1`, for which the “activity change, negative = cytotoxicity” value was -10.1% (inactive).

In the case of `CCc1cccc(N=c2c([N+](=O)[O-])nn(-c3ccc(Cl)cc3)n2O)c1`, the “activity change, negative = cytotoxicity” value is 18.4% (inactive).

As for `COc1ccc(-n2nc([N+](=O)[O-])c(=NCCc3ccc(OC)c(OC)c3)n2O)cc1`, the “activity change, negative = cytotoxicity” value is 19.2% (inactive).

For `CN(C)c1ccc2nsnc2c1[N+](=O)[O-]`, the “activity change, negative = cytotoxicity” value is 22% (inactive).

With `CC/C=C1/N=C2C(=O)N(C)C(=O)N=C2N(C)N1`, the Potency is 3.29 µM (active).

`CC(Oc1cccnc1[N+](=O)[O-])C(=O)Nc1ccc(F)cc1` (stereo unspecified): the “activity change, negative = cytotoxicity” value was 26.8% (inactive).

As for `O=C(N/N=C/c1ccc([N+](=O)[O-])s1)C(O)c1ccccc1` (stereo unspecified), the Potency was 13.1 µM (active).

In the case of `COC(=O)c1ccc(Cn2cc(C(F)(F)F)cc([N+](=O)[O-])c2=O)cc1`, the “activity change, negative = cytotoxicity” value is 2.05% (inactive).

In the case of `COc1ccc(C(=O)COC(=O)c2ccccc2NS(=O)(=O)c2ccc(O)c([N+](=O)[O-])c2)cc1`, the “activity change, negative = cytotoxicity” value was 9.65% (inactive).

Regarding `NC(=S)NN=C1CCCCCCCC1`, the “activity change, negative = cytotoxicity” value was 0.789% (inactive).

Take `COC(=O)Nc1nc2ccc(Sc3ccccc3)cc2[nH]1`: the “activity change, negative = cytotoxicity” value is 0.0974% (inactive).

`CN(C)CCCN=c1cc(-c2ccccc2)oc2ccc(Cl)cc12`: the “activity change, negative = cytotoxicity” value was -8.36% (inactive).

Take `CCN(c1ccccc1)S(=O)(=O)c1cccc(C(=O)OCc2nc3sc(C)c(C)c3c(=O)[nH]2)c1`: the “activity change, negative = cytotoxicity” value is 14.1% (inactive).

In the case of `CC(=O)N(/N=C/c1ccc([N+](=O)[O-])o1)c1nc2ccccc2c(=O)n1-c1ccccc1`, the “activity change, negative = cytotoxicity” value was -17.4% (inactive).

On to `CSC1SCC2C(=O)N(C)C(C(C)C)C(=O)OCC(NC(=O)c3cnc4ccccc4n3)C(=O)NC(C)C(=O)N(C)C1C(=O)N(C)C(C(C)C)C(=O)OCC(NC(=O)c1cnc3ccccc3n1)C(=O)NC(C)C(=O)N2C` (stereo unspecified), for which the Potency was 0.0117 µM (active).

In the case of `Cc1ccc(N=c2c([N+](=O)[O-])nn(-c3ccccc3)n2O)c(C)c1`, the “activity change, negative = cytotoxicity” value was -15.1% (inactive).
